# According to PubChem BioAssay:
# Active and inactive are the calls of the source. Unless noted, no rule for the calls is given here.
# Columns and labels:
# [1] = resazurin metabolic signal in HepG2 cells – cell-based, resazurin fluorescence, 24 h, PK04 Diversity Set, profiling panel (AID 1172); conditions: HepG2 viability, higher = more signal
# [2] = budding yeast growth changes without added modifier – OD600, strain BY4716, 24 h, basal condition, primary screen (AID 1173); conditions: S. cerevisiae BY4716 growth, OD600, 24 h; higher = more signal, called active from +8 up or from −8 down
# [3] = viability profiling in MM1S myeloma cells – cell-based, resazurin fluorescence, basal, 24 h, PK04 Diversity Set, profiling panel (AID 1174); conditions: higher = more signal, called active from +8 up or from −8 down;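 also: MM1S multiple myeloma cell line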
# [4] = molecular target: Dihydroorotate dehydrogenase (quinone), mitochondrial (Plasmodium falciparum (isolate 3D7)) (UniProt Q08210); assay: inhibition of P. falciparum DHODH – biochemical, C-terminal His tag, absorbance 600 nm, primary screen (AID 1175); conditions: PfDHODH enzyme, DCIP absorbance 600 nm; higher = more signal, called active from +8 up or from −8 down;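 also: recombinant parasite enzyme with a five histidine tag at its C terminus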
# Dihydroorotate dehydrogenase (quinone), mitochondrial (Plasmodium falciparum (isolate 3D7)), sequence (Q08210 whole entry, looked up): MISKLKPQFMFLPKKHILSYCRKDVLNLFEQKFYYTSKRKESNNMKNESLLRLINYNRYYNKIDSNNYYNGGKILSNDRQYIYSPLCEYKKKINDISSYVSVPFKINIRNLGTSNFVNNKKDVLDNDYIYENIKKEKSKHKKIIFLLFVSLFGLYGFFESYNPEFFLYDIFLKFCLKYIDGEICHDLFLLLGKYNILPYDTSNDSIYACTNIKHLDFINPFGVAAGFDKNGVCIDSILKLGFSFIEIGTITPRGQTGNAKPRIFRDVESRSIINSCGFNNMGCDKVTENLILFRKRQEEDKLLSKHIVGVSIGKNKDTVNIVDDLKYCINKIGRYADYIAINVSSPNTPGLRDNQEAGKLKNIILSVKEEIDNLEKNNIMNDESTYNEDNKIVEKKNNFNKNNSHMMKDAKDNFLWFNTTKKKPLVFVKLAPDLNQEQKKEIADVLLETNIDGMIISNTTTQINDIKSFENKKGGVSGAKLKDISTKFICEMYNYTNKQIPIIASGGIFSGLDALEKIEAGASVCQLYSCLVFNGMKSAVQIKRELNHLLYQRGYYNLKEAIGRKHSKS
# [5] = inhibition of PAO1 biofilm formation – strain PAO1, LB-PBS medium, absorbance 600 nm, primary screen (AID 1176); conditions: P. aeruginosa PAO1 growth/biofilm, A600, 12 h; higher = more signal
# [6] = growth modulation of vineyard yeast isolate – strain RM11-1a, OD600, basal, 24 h, primary screen (AID 1177);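 also: cultures grown under basal conditions with no added stressor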; conditions: S. cerevisiae RM11-1a growth, OD600, 24 h; higher = more signal, called active from +8 up or from −8 down
# [7] = growth of efflux-deficient E. coli DRC39 – strain DRC39, OD650, 24 h, E. coli filamentation inducers, primary screen (AID 1178);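 also: growth measured as culture turbidity by optical density at 650 nm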; conditions: E. coli DRC39 acrAB, higher = more signal, called active from +8 up or from −8 down
# [8] = growth of efflux-deficient E. coli DRC39 – strain DRC39, OD650, 48 h, E. coli filamentation inducers, primary screen (AID 1179);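 also: screen aims at cell division blockers that make cells filament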; conditions: E. coli DRC39 delta-acrAB growth, higher = more signal, called active from +8 up or from −8 down
# [9] = viability profiling in RPMI8226 myeloma cells – cell-based, resazurin fluorescence, basal, 24 h, PK04 Diversity Set, profiling panel (AID 1180); conditions: higher = more signal;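 also: RPMI8826 multiple myeloma cell line at 5000 cells per well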
# [10] = molecular target: E3 ubiquitin-protein ligase XIAP (Homo sapiens) (UniProt P98170); assay: small molecules binding XIAP protein – biophysical, small-molecule microarray, fluorescence 635 nm, primary screen (AID 1181); conditions: higher = more signal;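 also: score merges 667 nm emission and signal to noise over triplicate slides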
# E3 ubiquitin-protein ligase XIAP (Homo sapiens), sequence (P98170 whole entry, looked up, the tested form may be a part): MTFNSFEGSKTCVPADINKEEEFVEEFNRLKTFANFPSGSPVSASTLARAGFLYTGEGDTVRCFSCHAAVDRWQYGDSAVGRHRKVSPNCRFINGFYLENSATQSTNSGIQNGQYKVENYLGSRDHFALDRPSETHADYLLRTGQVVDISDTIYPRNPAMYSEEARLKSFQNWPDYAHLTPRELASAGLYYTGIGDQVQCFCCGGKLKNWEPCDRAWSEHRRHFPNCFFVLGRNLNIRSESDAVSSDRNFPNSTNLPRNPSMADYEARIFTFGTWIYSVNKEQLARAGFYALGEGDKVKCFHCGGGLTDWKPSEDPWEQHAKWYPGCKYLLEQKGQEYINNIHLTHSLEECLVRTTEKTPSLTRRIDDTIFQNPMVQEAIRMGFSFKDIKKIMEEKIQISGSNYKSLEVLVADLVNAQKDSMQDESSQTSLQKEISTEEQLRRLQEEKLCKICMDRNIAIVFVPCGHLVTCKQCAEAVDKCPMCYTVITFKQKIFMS
# [11] = system: XIP peptide (Xip251-270) binding; assay: XIP fragment 251-270 binding compounds – biochemical, small-molecule microarray, fluorescence 635/667 nm, 0.1 µg/mL protein, primary screen (AID 1182); conditions: fluorescent protein binding, 635 nm, higher = more signal, called active from +8 up or from −8 down
# XIP peptide (Xip251-270) = assay: compounds binding XIP fragment 251-270 – biochemical, small-molecule microarray, fluorescence 635/667 nm, 0.5 µg/mL protein, primary screen (AID 1183); conditions: fluorescence 635 nm, higher = more signal
# [12] = blood-stage malaria parasite viability loss – strain 3D7, DAPI fluorescence, 100 nL, primary screen (AID 1184);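 also: parasites grown inside human red blood cells in medium with human serum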; conditions: P. falciparum 3D7 growth, 3 d, higher = more signal
# [13] = molecular target: Homeobox protein Hox-A13 (Mus musculus) (UniProt Q62424); assay: disruptors of Hoxa13 oligonucleotide interaction – biochemical, fluorescence polarization, labeled oligonucleotide, primary screen (AID 1185); conditions: Hoxa13:DNA binding, 15 min, higher = more signal, called active from +8 up or from −8 down
# Homeobox protein Hox-A13 (Mus musculus), sequence (Q62424 whole entry, looked up): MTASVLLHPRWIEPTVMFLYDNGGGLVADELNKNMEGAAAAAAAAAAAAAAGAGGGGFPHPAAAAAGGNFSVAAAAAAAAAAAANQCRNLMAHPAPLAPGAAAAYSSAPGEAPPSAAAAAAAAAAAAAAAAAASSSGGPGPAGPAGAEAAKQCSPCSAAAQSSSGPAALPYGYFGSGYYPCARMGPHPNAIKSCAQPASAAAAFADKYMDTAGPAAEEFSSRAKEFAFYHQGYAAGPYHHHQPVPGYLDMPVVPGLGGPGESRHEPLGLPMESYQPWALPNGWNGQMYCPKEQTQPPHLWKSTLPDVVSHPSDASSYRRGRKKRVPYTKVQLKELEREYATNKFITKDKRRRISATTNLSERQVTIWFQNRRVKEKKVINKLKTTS
# [14] = blockers of DNA damage checkpoint Chk1 activation – imaging, HeLa, hydroxyurea, phospho-Chk1 antibody, percent positive cells, primary screen (AID 1186); conditions: hydroxyurea-induced phospho-Chk1 immunofluorescence imaging, higher = more signal
# [15] = blockers of DNA damage checkpoint Chk1 activation – imaging, HeLa, hydroxyurea, phospho-Chk1 nuclear intensity, primary screen (AID 1187); conditions: hydroxyurea-induced phospho-Chk1 immunofluorescence imaging, higher = more signal
SMILES,z-score [1],z-score [2],z-score [3],composite z-score [4],z-score [5],z-score [6],z-score [7],z-score [8],z-score [9],composite z-score [10],composite z-score [11],composite z-score (XIP peptide (Xip251-270)),z-score [12],z-score [13],z-score [14],z-score [15]
C=C(CCCC)/C(=C/C[C@@H](OC(C)=O)c1cccc(OCCO)c1)c1cnc2ccccc2c1,-0.256,-0.236 (inactive),-0.657 (inactive),-3.06 (inactive),0.108 (inactive),0.647 (inactive),0.309 (inactive),-0.132 (inactive),0.418,-0.173,-0.276 (inactive),0.114,-2.99,-4.61 (inactive),-0.24 (inactive),-0.359 (inactive)
O=C1O[C@@H](c2ccccc2)[C@@H](c2ccccc2)N2[C@@H](c3ccc(OCCO)cc3)[C@]3(C(=O)Nc4ccc(C#CCCO)cc43)[C@@H](C(=O)NC[C@H](O)c3ccccc3)[C@H]12,0.148,1.49 (inactive),0.428 (inactive),1.47 (inactive),2.78 (inactive),2.97 (inactive),0.968 (inactive),1 (inactive),0.671,-0.0249,0.0796 (inactive),0.822,-0.271,-3.67 (inactive),-0.174 (inactive),-0.317 (inactive)
C=C(CCCC)/C(=C/C[C@H](OC(C)=O)c1ccc(OCCO)cc1)c1cnc2ccccc2c1,0.846,-0.0576 (inactive),-1.42 (inactive),-3.75 (inactive),0.403 (inactive),-0.476 (inactive),0.187 (inactive),0.225 (inactive),0.228,-0.312,0.578 (inactive),0.741,-2.93,-4.14 (inactive),0.212 (inactive),-0.34 (inactive)
CC(C)CN1C(=O)[C@@]2(c3ccc([N+](=O)[O-])cc3)CC(=O)N(C3CCCCC3)[C@@H]2c2ccc(CO)cc21,-0.321,0.669 (inactive),-0.248 (inactive),-13.6 (active),0.292 (inactive),0.488 (inactive),0.0743 (inactive),0.922 (inactive),-0.323,0.119,-0.0685 (inactive),-0.57,-0.643,-0.113 (inactive),0.0566 (inactive),0.558 (inactive)
C=C(C(=O)CC[C@H](OC(C)=O)c1ccccc1OCCO)C(C)C,-1.64,-18.4 (active),-1 (inactive),-9.12 (active),-0.493 (inactive),-22.2 (active),-0.587 (inactive),-0.573 (inactive),-1.62,0.42,-0.571 (inactive),0.332,-2.09,-0.163 (inactive),-0.145 (inactive),-0.0797 (inactive)
O=C(O)C1N=C(c2ccc(OCCCO)cc2)N(c2ccccc2)O1 (centres undefined),-0.0554,0.0427 (inactive),-0.258 (inactive),-0.928 (inactive),-0.469 (inactive),0.0613 (inactive),-0.351 (inactive),0.46 (inactive),-0.219,-0.22,1.77 (inactive),0.852,-0.112,-2.98 (inactive),-0.259 (inactive),-0.229 (inactive)
COc1cc2c(cc1OC)CN(C(=O)[C@H]1[C@@H]3C(=O)O[C@@H](c4ccccc4)[C@@H](c4ccccc4)N3[C@@H](c3ccccc3OCCO)[C@]13C(=O)Nc1ccc(C#CCCO)cc13)CC2,0.51,1.69 (inactive),-0.442 (inactive),0.749 (inactive),1.54 (inactive),3.11 (inactive),-0.456 (inactive),-0.542 (inactive),-0.0397,-0.152,0.138 (inactive),0.438,-2.16,1.23 (inactive),0.211 (inactive),0.0914 (inactive)
C=CCNC(=O)[C@H]1[C@@H]2C(=O)O[C@@H](c3ccccc3)[C@@H](c3ccccc3)N2[C@@H](c2ccc(O)cc2)[C@]12C(=O)Nc1ccc(C#CCCO)cc12,1.13,0.189 (inactive),1.16 (inactive),0.0992 (inactive),-0.42 (inactive),0.957 (inactive),0.516 (inactive),0.567 (inactive),1.08,-0.198,-0.0879 (inactive),-0.227,0.093,-4.04 (inactive),-0.266 (inactive),-0.136 (inactive)
CC(C)Cc1ccc(CN2CC[C@@H](N)C2)cc1,1.51,-12.8 (active),-1.49 (inactive),4.28 (inactive),-0.271 (inactive),-0.0782 (inactive),1.47 (inactive),0.611 (inactive),-0.681,-0.269,0.773 (inactive),-0.0255,-0.423,-0.811 (inactive),-0.939 (inactive),-0.735 (inactive)
